Source: PubChem
The entries come from a sample that favours hits as a whole.
RECQ1 inh-1: RECQ1 (human) helicase inhibition | P46063 | RECQ1 DNA unwinding, red fluorescence kinetic read | Potency, µM (titrated, usually from 57.3 µM), for the others: top-dose activity, negative = inhibition, actives largely listed as inhibitors | 0.54% of 240,000 active | AID 2549;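 note: plate controls were vehicle for no effect and no enzyme for full effect; nearly all actives have a fitted effect of over 30% in size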
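50 nM RECQ1T1 preincubated 15 min with compound in Tris pH 8.0 buffer with MgCl2, DTT, Tween-20 and 2.5 ug/ml poly(dI-dC); started with 200 nM TAMRA/BHQ-2 forked duplex and 2 mM ATP. Unwinding read as fluorescence (525/598 nm), two reads 2 h apart.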
GoLoco inh red: blocks human Gai1 binding to RGS12 GoLoco peptide, red readout; P63096; Gai1:RGS12 GoLoco peptide FP, rhodamine, 10 min; Potency, µM (highest dose often 61.6 µM), for inactives: top-dose activity, negative = inhibition, actives largely listed as inhibitors; 0.44% of 230,000 active; AID 880; active = well fitted inhibition curve with a large enough effect, not every such curve was filed as active; inactive = no such curve, though single readings can be large or run the other way; note: nearly all actives have a fitted effect of over 30% in size
Target sequence (P63096 whole entry, looked up): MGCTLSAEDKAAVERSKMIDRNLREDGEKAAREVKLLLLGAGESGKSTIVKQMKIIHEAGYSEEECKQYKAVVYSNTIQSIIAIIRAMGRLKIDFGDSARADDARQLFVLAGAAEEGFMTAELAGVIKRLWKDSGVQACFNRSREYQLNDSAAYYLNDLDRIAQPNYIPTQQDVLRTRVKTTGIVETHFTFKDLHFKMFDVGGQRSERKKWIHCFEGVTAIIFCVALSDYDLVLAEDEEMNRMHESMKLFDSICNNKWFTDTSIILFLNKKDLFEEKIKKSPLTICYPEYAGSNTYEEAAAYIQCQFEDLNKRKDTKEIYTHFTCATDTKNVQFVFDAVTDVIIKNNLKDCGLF
JMJD2E inh: inhibitors of human JMJD2E histone demethylase; B2RXH2; JMJD2E catalytic domain, FDH-coupled NADH fluorescence (FDH is formaldehyde dehydrogenase); 1.6% of 230,000 active; Potency, µM (series often up to 57.1 µM), inactives show top-dose activity change, negative = inhibition, most hits filed as inhibitors; active = well fitted inhibition curve with a large enough effect, not every such curve was filed as active; inconclusive = small, poorly fitted or top-dose-only effect, or another doubt; inactive = no such curve, though single readings can be large or run the other way;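 note: 0% = wells with enzyme and -100% = buffer wells without enzyme; nearly all actives have a fitted effect of over 50% in size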
Target sequence (B2RXH2 1-337 limits assumed): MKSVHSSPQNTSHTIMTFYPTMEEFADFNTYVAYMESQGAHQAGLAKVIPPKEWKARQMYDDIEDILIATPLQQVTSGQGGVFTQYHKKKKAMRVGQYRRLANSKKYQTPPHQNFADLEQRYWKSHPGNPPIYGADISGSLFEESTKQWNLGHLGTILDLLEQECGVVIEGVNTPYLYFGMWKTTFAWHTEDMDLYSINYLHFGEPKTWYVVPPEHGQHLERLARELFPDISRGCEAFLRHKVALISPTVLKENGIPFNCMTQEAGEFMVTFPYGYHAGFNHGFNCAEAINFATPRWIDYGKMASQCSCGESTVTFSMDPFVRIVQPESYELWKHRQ
APE1 inh-1: APE1 (human) endonuclease inhibition; recombinant APE1, TAMRA/BHQ-2 abasic DNA cleavage fluorescence; Potency, µM (top dose mostly 65.8 µM), for inactives: at the highest dose activity change, negative = inhibition, actives largely listed as inhibitors; 0.35% of 350,000 active;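 note: plate controls were vehicle for no effect and reference inhibitor for full effect; nearly all actives have a fitted effect of over 55% in size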
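Measures dequenching upon AP-site incision of a 5'-TAMRA/3'-BHQ-2 THF-containing duplex, 50 nM; human APE1 0.75 nM after 15 min room-temperature exposure to compound; kinetic three-point read at one-minute spacing.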
BLM helicase inh: Bloom syndrome helicase (human) inhibition; P54132; recombinant BLM DNA unwinding, fluorescence dequenching; Potency, µM (titrated, usually from 56.1 µM), without a hit: at the highest dose activity change, negative = inhibition, usual class: inhibitors; 0.2% of 350,000 active;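 note: plate controls were vehicle for no effect and no enzyme for full effect; nearly all actives have a fitted effect of over 35% in size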
L3MBTL1 block: blocks human L3MBTL1. Q9Y468. AlphaScreen L3MBTL1–H3K9me1 peptide binding. Potency, µM (highest dose often 57.1 µM), for the others: at the highest dose activity, negative = inhibition, most hits filed as inhibitors. 0.66% of 230,000 active. AID 485360; note: nearly all actives have a fitted effect of over 60% in size
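L3MBTL1 (50 nM) pre-complexed 30 min with biotinylated H3(1-15)K9me1 peptide (75 nM), then compounds added for 30 min at room temperature; AlphaScreen streptavidin donor/nickel chelate acceptor beads (10 ug/mL final) read after 30 min dark incubation.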
APE1 dye cs: DNA dye displacement counter-screen activity; 7% of 480 active; AID 2564; Potency, µM (titrated, usually from 28.5 µM), without a hit: top-dose activity change, negative = inhibition, usual class: inhibitors; DNA fluorescent dye displacement counterscreen, fluorescence; shares compounds with APE1 inh-1;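 note: loss of thiazole orange fluorescence as the dye is displaced from duplex DNA; 0% = ThO with dsDNA and no compound and -100% = ThO without dsDNA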
EndoIV counter: blocks E. coli endonuclease IV DNA cleavage | 4% of 560 active | E. coli Endo IV, fluorogenic AP-site DNA cleavage | shares compounds with APE1 inh-1 | Potency, µM (top dose mostly 27.1 µM), for the others: top-dose activity change, negative = inhibition, usual class: inhibitors;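 note: plate controls were uninhibited enzyme wells for no effect and no enzyme buffer wells for full effect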
APE1 inh-2: APE1 (human) endonuclease inhibition, confirmation | shares compounds with APE1 inh-1 | purified APE1, fluorogenic abasic-site DNA cleavage | Potency, µM (series often up to 57.1 µM), inactives show at the highest dose activity change, negative = inhibition, actives largely listed as inhibitors | 44% of 750 active | AID 2572; note: nearly all actives have a fitted effect of over 30% in size
APE1 FP: compounds that displace a DNA probe from human APE1; 7% of 480 active; Potency, µM (series often up to 28.5 µM), inactives show at the highest dose activity, negative = inhibition, actives largely listed as inhibitors; shares compounds with APE1 inh-1; APE1 binding to TAMRA-labelled double-stranded DNA, fluorescence polarization displacement
RECQ1 inh conf: confirmation of human RECQ1 helicase inhibitors | 28% of 610 active | shares compounds with RECQ1 inh-1 | RECQ1 helicase DNA unwinding, fluorescence | Potency, µM (titrated, usually from 229 µM), for inactives: at the highest dose activity change, negative = inhibition, actives largely listed as inhibitors; note: nearly all actives have a fitted effect of over 45% in size
RECQ1 ADP FP: ADP displacement flagged in RECQ1 inhibitor counter-screen; shares compounds with RECQ1 inh-1; ADP fluorescence polarization displacement counterscreen; Potency, µM (top dose mostly 228 µM), for inactives: top-dose activity change, negative = inhibition, usual class: inhibitors; 27% of 530 active; note: nearly all actives have a fitted effect of over 45% in size
RECQ1 inh-2: RECQ1 helicase inhibition confirmed, round 2. Potency, µM (titrated, usually from 119 µM), for the others: top-dose activity, negative = inhibition, usual class: inhibitors. 15% of 1,100 active. shares compounds with RECQ1 inh-1. AID 504841. recombinant RECQ1 DNA unwinding, red fluorescence; note: nearly all actives have a fitted effect of over 50% in size
Active calls of the source: *; i = inactive; ? = inconclusive; · = no result shown; ! = not confirmed by another sample; [ ] = dose if it differs, or a comment. Unless noted, calls come from the whole dose curve; as a rule, active = well fitted curve in the direction sought with a large enough effect; inconclusive = small, poorly fitted or top-dose-only effect, or another doubt; inactive = no such curve, though single readings can be large; an effect the other way counts as inactive or inconclusive. Unless noted, % is set by controls: 0 for no effect and ±100 for the full control effect; potency is the fitted concentration of half-maximal effect.

SMILES	RECQ1 inh-1	GoLoco inh red	JMJD2E inh	APE1 inh-1	BLM helicase inh	L3MBTL1 block	APE1 dye cs	EndoIV counter	APE1 inh-2	APE1 FP	RECQ1 inh conf	RECQ1 inh-2	others
COC/C=C/C1=CC2=CC(=O)C(C)(OC(=O)C3CCCC3)C(=O)C2=CO1 (stereo not drawn)	?	16.4%	2.2%	?	3.3%	·	·	·	·	·	·	?
CCc1ccc2[nH]c(=O)c(CN(Cc3ccccc3OC)Cc3nnnn3Cc3ccco3)cc2c1	?	9.2%	?	?	-8.2%	-16.3%	·	·	·	·	·	-19.4%
O=C1CCCC2=C1C(c1ccc(O)c(O)c1)Nc1ccc3ncccc3c12 (stereo not drawn)	?	-34.0%	25.1µM*	14.1µM*	?	?	?	16.7%	?	-2.5%	·	?
COc1ccc(Cl)cc1NC(=O)NCCN1CCCCC1	i	2.7%	4.4%	-0.7%	-9.4%	4.2%	·	·	·	·	·	·
Nc1ncnc2oc(-c3ccco3)c(-c3ccco3)c12	10µM*	44.0%	?	7.94µM*	15.8µM*	25.1µM*	-10.3%	11.7%	39.8µM*	-7.1%	50.1µM*	-27.8%	RECQ1 ADP FP=39.8µM*
CC(=O)NC(CCC(=O)O)C(=O)O (stereo not drawn)	-6.5%	-4.2%	4.9%	10.0%	-5.2%	·	·	·	·	·	·	·
Cc1ccc(/C=c2\sc3nc(-c4ccccc4Br)nn3c2=O)o1	?	89.5%	-15.6%	12.6µM*	-20.6%	·	?	8.0%	-26.4%[24.4 µM]	13.7%	·	32.4%
COc1ccc2c(c1)c(=O)oc1cc(OCC(=O)N3CCc4ccccc4C3)ccc12	14.1µM*	-12.1%	?	10µM*	-19.1%	·	-3.1%	?	3.98µM*	-28.7%	-7.1%[114 µM]	?	RECQ1 ADP FP=0.3%[91.9 µM]
O=C(COc1ccccc1C(=O)N/N=C\c1ccc(O)c(O)c1)N/N=C/c1ccc(O)c(O)c1	1µM*	-20.4%	12.6µM*	2.82µM*	2µM*	1.58µM*	6.31µM*	28.9%	2µM*	?	2.24µM*	·	RECQ1 ADP FP=-14.4%[91.9 µM]
O=C(O)CCC(=O)N1CCc2cc(S(=O)(=O)N3CCCCC3)ccc21	9.4%	4.0%	-0.3%	6.4%	-3.0%	2.4%	·	·	·	·	-1.9%	·	RECQ1 ADP FP=11.6%
COc1ccc(N=C2NC(=O)/C(=C\c3ccco3)S2)cc1	15.8µM*	10.1%	?	7.94µM*	?	·	-11.9%	9.5%	12.6µM*	-5.3%	?	?	RECQ1 ADP FP=-13.5%[91.9 µM]
O=C(Nc1ccc(F)cc1)C(c1ccccc1)N1CCN(CC(=O)N2CCOCC2)CC1 (stereo not drawn)	·	·	·	15.7%	·	-2.7%	·	·	·	·	·	·
Cc1cc(C)c2nc(-c3ccccn3)cc(C(=O)Nc3ccc(S(=O)(=O)Nc4onc(C)c4C)cc3)c2c1	?	-1.9%	-5.0%	?	?	?	·	·	·	·	·	?
COc1ccc(Br)cc1/C=c1\sc2nc(-c3ccco3)nn2c1=O	8.91µM*	38.3%	-7.9%	28.2µM*	-24.8%	7.94µM*	?	6.1%	?	-13.6%	20µM*	·	RECQ1 ADP FP=?
C=C1c2c(Cl)ccc(O)c2C(O)=C2C(=O)[C@]3(O)C(O)=C(C(N)=O)C(=O)C(N(C)C)C3C(O)C12 (stereo partly drawn)	3.98µM*	-8.3%	?	?	0.3%	·	?	21.2%[57.1 µM]	4.9%	?	-14.0%	·	RECQ1 ADP FP=?
O=C(c1cc(C(=O)c2ccco2)cc(C(=O)c2ccco2)c1)c1ccco1	35.5µM*	9.8%	-13.4%	31.6µM*	-19.5%	-8.5%	-7.4%	26.6%	?	-5.4%	·	-54.5%
CC1CCCCC12NC(=O)N(CC(=O)Nc1sc3c(c1C(N)=O)CCC3)C2=O (stereo not drawn)	?	120.2%	?	7.94µM*	1.0%	·	?	-4.9%	-24.2%[24.4 µM]	3.9%	·	-28.7%
CS/C(=N\S(=O)(=O)c1cccs1)NC(=O)CSc1nc2ccccc2s1	?	-5.9%	-21.4%	5.7%	-22.2%	-15.1%	·	·	·	·	·	?
CNC(=O)COC(=O)c1c2c(nc3ccccc13)CCC2	?	14.2%	?	-5.5%	-12.2%	?	·	·	·	·	·	?
Cn1c(SCC(=O)N/N=C/C=C/c2ccco2)nc2ccccc21	17.8µM*	8.3%	?	10µM*	1.5%	22.4µM*	?	-8.3%	?	0.3%	?	·
CNC[C@H](O)c1ccc(O)c(O)c1	17.8µM*!	11.4%	15.8µM*	7.94µM*!	-2.5%	?	-2.6%[57.1 µM]	30.8%[57.1 µM]	?	-5.3%[57.1 µM]	?	·	RECQ1 ADP FP=14.1µM*
Cc1ccc(N2C(=O)c3ccccc3C2C(=O)c2ccc(O)cc2O)cc1 (stereo not drawn)	14.1µM*	-8.7%	20µM*	6.31µM*	2.8%	4.47µM*	1.2%	11.6%	?	-6.5%	2.7%[114 µM]	-17.7%	RECQ1 ADP FP=-21.6%[91.9 µM]
COc1ccc(/C=N/NC(=O)c2cccc(NC(=O)c3ccc(F)cc3)c2)c(C(=O)O)c1OC	i	26.6%	?	14.9%	-12.0%	·	·	·	-9.4%	·	·	·
Cc1cc(SCC(=O)c2ccc(O)c(O)c2)nc2ccccc12	25.1µM*	10.2%	?	?	-18.9%	-18.0%	12.6µM*	75.5%	?	13.1%	·	10µM*
Cn1cnnc1SCC(=O)Nc1nc(-c2ccccc2)cs1	-4.1%	72.0%	5.3%	?	-22.2%	-5.6%	-7.8%	-0.8%	?	8.4%	·	·
